The values that follow come from PMC12136788.

Sequences and labels used below:
T1: UNK ZnF1-3 (human, UniProt Q9C0B0 31-174)
T1 sequence: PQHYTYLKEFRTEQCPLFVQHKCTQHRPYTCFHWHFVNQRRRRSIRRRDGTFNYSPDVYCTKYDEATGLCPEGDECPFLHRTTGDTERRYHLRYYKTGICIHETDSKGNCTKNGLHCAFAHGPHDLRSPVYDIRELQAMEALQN

B1: chr1:66463027:66463028:+_ENSMUSG00000015222_ENSMUST00000114013|mus_hu|motif|central (ssRNA)
RNA: GGGAGUUCUACAGUCCGACGAUCUUUUCUUUCAGGAGUGGAAAUUCUGCCUCUCCCGGUUUUAAAAGGCUUUUCUUUUCGGUGUUUCUCAAGAGAUGAUCUCCGAGCUUCCUUUUCAGCUUUCUCCUCUUUAGGAAUAGUUUCCAACAGAGGAUUGAGCAUCA
B2: 18138343_18138463_2469_3pUTR_ENSMUSG00000026740_ENSMUST00000166495|mouse|control|control (ssRNA)
RNA: GGGAGUUCUACAGUCCGACGAUCUUAGAUCCAUGUAUUCAUGUGCAUGUGUCUAUGUGGGCUCGGAUGUGUGUGCUGUACCACAAUAUGAAUGCAGAGGUCAGAGGACAGCUCCUGUGAACAUGUGCUUGCUGGAGAGUGAGUCAACAGAGGAUUGAGCAUCA
B3: chr17:88379672:88379673:+_ENSMUSG00000005370_ENSMUST00000005503|mus_mus|motif|central (ssRNA)
RNA: GGGAGUUCUACAGUCCGACGAUCUCCCUUUUGGGCUUCCUUUGACUUUGAACCUGUAUAUGGCUUUAACAUCCUUUUGCGGACCCAGCCCCUUGUUGGGCUGUCAUCAAAGAACUGUACAUGAACACGGACAGAUUUCCCUUUCAACAGAGGAUUGAGCAUCA
B4: chr2:48026839:48026840:+_ENSG00000116062_ENST00000540021|hu_hu|hu_hu_hu_mus_False|48_78 (ssRNA)
RNA: GGGAGUUCUACAGUCCGACGAUCAUAGUGAGCCACUAGCGUCCUAAAUCUGGAACAAUGGCGAUCAUCCGAAAACUGGCCGAUGAAAAACUUUCCCAGUGAAGUGUCCACAAAGCAAACACCAUACACACGAGUGUGACCAGACAACAGAGGAUUGAGCAUCA
B5: chr1:55207850:55207851:+_ENSMUSG00000025979_ENSMUST00000162364|mus_hu|FALSE|FALSE (ssRNA)
RNA: GGGAGUUCUACAGUCCGACGAUCCCGAUGAUGAAAAUAAGCAUGUGAAAAUAUUCUGUAAAUCCUACGGCAUACUGAUCCUAGUUUCGCUACAGAUGAUUCCUUUAUGCUAACCCUGCUGGGAAAAUAUUUAUUGCUAUUCAGCAACAGAGGAUUGAGCAUCA
B6: chr1:213302989:213302990:+_ENSG00000136643_ENST00000366960|hu_hu|motif|central (ssRNA)
RNA: GGGAGUUCUACAGUCCGACGAUCAGAAGCAACAGCCCCUAGUGCUGAAGAAUCCGAAGAAAGAUUGAGACCAAAAGUUCGGAUGGGAGAAUUUUGAUUGGAAGCCAUUCCAUCAUCUAACUCAGCAAGAGAAUCCACAUCAACCAACAGAGGAUUGAGCAUCA
B7: chr1:163117127:163117128:-_ENSG00000143248_ENST00000313961|hu_mus|hu_hu_hu_mus_False|78_98 (ssRNA)
RNA: GGGAGUUCUACAGUCCGACGAUCUGCUACAAAGGAUGGAGGAAAUAUCACAGGGCAUGAUUUCAUAGCCUGACCAGAUGACUACUUGAUUAGCUCCUUAUAAAAUUCAGAGCGCACAAAGCGGGGCAGAGAAUCCUUCUCCAUCAACAGAGGAUUGAGCAUCA
B8: chr3:131220538:131220539:-_ENSG00000114686_ENST00000264995|hu_mus|motif|central (ssRNA)
RNA: GGGAGUUCUACAGUCCGACGAUCUUCUUCAGAAAGAUGUUCAUCCCACCAAGUACUACUCUUGCUGUGGAGAUUUCGGACAAAGAACAAGAUAUUCUUUCUUCUCUCUAAGCCGGGGUCAGCACCUAGGCCUCUGGCGCCACACAACAGAGGAUUGAGCAUCA
B9: chr6:82862619:82862620:-_ENSMUSG00000000627_ENSMUST00000000641|mus_mus|FALSE|FALSE (ssRNA)
RNA: GGGAGUUCUACAGUCCGACGAUCAACCUGCUUGUAAUUUCCUACACACUUUUCUGGGUUCCUUUUGUCAUCCCUCAAUAGCUAGAAUGUUGUGAAGUUCAUUUUAAAUGGAAGCCAAGGAAAGAGGGCUCAGCCUCCACUCCACAACAGAGGAUUGAGCAUCA
B10: chr4:107545374:107545375:+_ENSMUSG00000028613_ENSMUST00000106731|mus_mus|FALSE|FALSE (ssRNA)
RNA: GGGAGUUCUACAGUCCGACGAUCGUUGAUGGAUAGCCACAAAGCAUAAUUUUAUUUACAAAAAAAUCAAGCCCCUCAAACCUAAAAAAGCUCUCAACUCAAACAUCCUCUGUAAAUACUGUAUUCAAAUGAUGAGUGAAGUUUCAACAGAGGAUUGAGCAUCA
B11: chr1:174973770:174973771:+_ENSG00000116161_ENST00000406752|hu_mus|FALSE|FALSE (ssRNA)
RNA: GGGAGUUCUACAGUCCGACGAUCGAGUUCCGUCUCAAUCUUGGACUUUUCACUUGUAAGAGUAUCACGUAGUCUUUUCCUAGUGGACUUUUCCAGCAAUACUUUGACCUCUUCUAGGUCUUUCUGCAACUCUUCCAAAACGGACAACAGAGGAUUGAGCAUCA
B12: chr22:19452774:19452775:-_ENSG00000070010_ENST00000399523|hu_hu|hu_hu_hu_mus_False|1_68 (ssRNA)
RNA: GGGAGUUCUACAGUCCGACGAUCCUUCUCAUUGUAGUUGAUAGCAAUCACAUCUCCAGUCGUCAGACAGGCAAAGUUUCUCAAUGCAUUUUCUAAUACCGCUUUAGGGUUGGUAAUAUCCAGGAAGUCUGGGCUCUGAGGUUGCAACAGAGGAUUGAGCAUCA
B13: 64993253_64993373_409_3pUTR_ENSMUSG00000029920_ENSMUST00000031984|mouse|control|control (ssRNA)
RNA: GGGAGUUCUACAGUCCGACGAUCCUUCAGCACUAAGAGAAAUUGGUGACGAAGGACGGGCCUGGGAGGGCUGAGGGGCUGCUUCGGGUGCUUCCUCAAUCUUACUCCUUUUCUCAAAGCGAAAACGGUCCAAGUUGAAAAGAUCAACAGAGGAUUGAGCAUCA
B14: chr2:160855017:160855018:-_ENSMUSG00000057133_ENSMUST00000039782|mus_hu|FALSE|FALSE (ssRNA)
RNA: GGGAGUUCUACAGUCCGACGAUCAUCCUUUUCGAGCUCUUCCAUUGUGGCCCAUUUACAAUGUAAGUAGGAAAAAUUUCUAUACUUAACGUAGAACAGCUCCAAGUCGAACGGAGGUUCUCCUGGGUGAACCUCCUGGACAGUCAACAGAGGAUUGAGCAUCA

The full ranking holds about 24,000 sequences; the median of “enrichment r” is about 0.99, and the highest 2% start at about 3.7. A selection follows.

The target of the test is T1, UNK ZnF1-3. Briefly: nsRBNS (natural sequence RNA bind-n-seq); RBNS binding buffer (assumed for nsRBNS): 25 mM Tris pH 7.5, 150 mM KCl, 3 mM MgCl2, 0.01% Triton X-100, 500 ug/ml BSA, 20 U/ml SUPERase-In, 4 C; UNK is unkempt and MSI1 is Musashi-1; names of the RNAs are library labels; protein concentration not given here; high values mean tight binding.
In the case of B1, the binding signal is 0.426 enrichment R. The figure for B2 is 1.27 enrichment R; for B3 it is 0.538 enrichment R.

With B4, the binding signal came to 1.26 enrichment R. On to B5, for which the binding signal was determined as 1.13 enrichment R. For B6, the binding signal is 2.3 enrichment R.

As to B7, the binding signal came out at 1.46 enrichment R.

Molecule B8 came in with a binding signal of 0.785 enrichment R. The figure for B9 is 0.841 enrichment R. In the case of B10 it was 1.47 enrichment R; in that of B11, 0.405 enrichment R; in that of B12, 1.02 enrichment R. The figure for B13 is 1.21 enrichment R; for B14 it is 0.672 enrichment R.
